Test results published in PubChem BioAssay (Tox21).
Records with an inconclusive call do not appear. Calls of active or inactive are those of the source. Unless noted, calls come from the whole dose curve.

What was measured:
[1] = Nuclear factor erythroid 2-related factor 2/antioxidant responsive element (Nrf2/ARE) small molecule agonists: luciferase reporter gene qHTS assay in human keratinocytes (AID 1919969); note: nearly all actives have a fitted effect of over 35% in size
[2] = biological target: Gonadotropin-releasing hormone receptor (Homo sapiens) (UniProt P30968); assay: Human gonadotropin-releasing hormone receptor (GnRHR) small molecule agonists, calcium flux assay in GnRHR-HEK293 cells (AID 1920063); note: nearly all actives have a fitted effect of over 35% in size
Gonadotropin-releasing hormone receptor (Homo sapiens), sequence (P30968 whole entry, looked up): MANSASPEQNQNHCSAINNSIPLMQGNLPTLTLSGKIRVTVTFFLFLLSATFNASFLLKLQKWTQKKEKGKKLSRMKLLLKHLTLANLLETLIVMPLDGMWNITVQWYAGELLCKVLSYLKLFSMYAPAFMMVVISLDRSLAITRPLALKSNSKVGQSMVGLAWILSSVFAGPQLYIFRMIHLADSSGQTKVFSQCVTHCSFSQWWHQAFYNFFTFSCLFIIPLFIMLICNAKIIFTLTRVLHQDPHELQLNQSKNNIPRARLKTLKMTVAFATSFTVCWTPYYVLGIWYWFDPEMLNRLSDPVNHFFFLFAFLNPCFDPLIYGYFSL
In short: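 Stable human GnRHR HEK293 line. 18 h plating, then calcium dye for 1 h at 37 C. Agonist-mode compound addition from DMSO stocks; fluorescence monitored 3 min.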

[3] = biological target: KiSS-1 receptor (Homo sapiens) (UniProt Q969F8); assay: Human kisspeptin (KISS1R) small molecule agonists, calcium flux assay in KISS1R-HEK293 cells (AID 1920064; active = well fitted activation curve with a large enough effect in the repeat runs)
KiSS-1 receptor (Homo sapiens), sequence (Q969F8 whole entry, looked up): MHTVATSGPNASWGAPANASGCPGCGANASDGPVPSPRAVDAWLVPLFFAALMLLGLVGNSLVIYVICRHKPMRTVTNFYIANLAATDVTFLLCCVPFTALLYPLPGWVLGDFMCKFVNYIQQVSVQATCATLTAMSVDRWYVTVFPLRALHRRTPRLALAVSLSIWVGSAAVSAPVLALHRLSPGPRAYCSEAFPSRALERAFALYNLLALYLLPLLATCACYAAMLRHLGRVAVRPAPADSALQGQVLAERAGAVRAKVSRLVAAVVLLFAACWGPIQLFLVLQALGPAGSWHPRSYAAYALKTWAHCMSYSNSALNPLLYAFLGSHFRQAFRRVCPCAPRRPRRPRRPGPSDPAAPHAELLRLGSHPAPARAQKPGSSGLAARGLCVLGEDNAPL
In short: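 After overnight (18 h) culture at 37 C/5% CO2, human KISS1R-HEK293 cells received calcium dye for 1 h, then test compound; emission at 540 nm (excitation 480 nm) was tracked for 3 min.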

[4] = G protein-coupled receptor (GPCR) small molecule agonists, calcium flux assay: HEK293 wild type cell line counter screen (AID 1920065)
In short: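 Following 18 h incubation at 37 C/5% CO2, plates got calcium dye for 1 h; compounds, ATP or DMSO were then pinned in and fluorescence followed kinetically (480/540 nm).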

[5] = p53 small molecule agonists, cell-based qHTS assay with human liver microsomes (AID 1963577)
In short: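 Compounds act here after metabolic activation: human liver microsomes and NADPH, both at 0.5 mg/mL final, were co-added to p53RE-bla cells. Incubation ran 16 h at 37 C, followed by LiveBLAzer detection.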

[6] = p53 small molecule agonists, cell-based qHTS assay with rat liver microsomes (AID 1963578)
In short: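 Read-out is beta-lactamase reporter fluorescence (LiveBLAzer, 2 h, room temperature, dark) in p53RE-bla cells treated 16 h at 37 C with compound, rat liver microsomes and NADPH, both 0.5 mg/mL final.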

[7] = p53 small molecule agonists, cell-based qHTS assay with human liver microsomes: qHTS cell viability counter screen (AID 1963579); note: nearly all actives have a fitted effect of over 45% in size
In short: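 Cells carrying the p53 response-element beta-lactamase reporter are treated for 16 h at 37 C with test compounds in the presence of human liver microsomes and NADPH (both 0.5 mg/mL final); ATP-based CellTiter-Glo luminescence then reports viability.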

[8] = p53 small molecule agonists, cell-based qHTS assay with rat liver microsomes: qHTS cell viability counter screen (AID 1963580); note: nearly all actives have a fitted effect of over 45% in size; note: potency is the fitted concentration of half-maximal effect
In short: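 Rat liver microsome (0.5 mg/mL final) and NADPH (0.5 mg/mL final) co-incubation with compounds for 16 h at 37 C on HCT-116 p53RE-bla cells; cytotoxicity taken from intracellular ATP luminescence.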

[9] = p53 small molecule agonists, cell-based qHTS assay: qHTS cell viability counter screen (AID 1963581); note: nearly all actives have a fitted effect of over 45% in size
In short: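 qHTS counter screen: 16 h compound exposure at 37 C of p53RE-bla HCT-116 cells (4,000 per well, seeded 5 h prior), cell viability by ATP luminescence.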

[10] = biological target: 5-hydroxytryptamine receptor 2A (Homo sapiens) (UniProt P28223); assay: 5-hydroxytryptamine receptor 2A (HTR2A) small molecule antagonists, cell-based qHTS assay (AID 1963586); note: nearly all actives have a fitted effect of over 45% in size; note: potency is the fitted concentration of half-maximal effect
5-hydroxytryptamine receptor 2A (Homo sapiens), sequence (P28223 whole entry, looked up): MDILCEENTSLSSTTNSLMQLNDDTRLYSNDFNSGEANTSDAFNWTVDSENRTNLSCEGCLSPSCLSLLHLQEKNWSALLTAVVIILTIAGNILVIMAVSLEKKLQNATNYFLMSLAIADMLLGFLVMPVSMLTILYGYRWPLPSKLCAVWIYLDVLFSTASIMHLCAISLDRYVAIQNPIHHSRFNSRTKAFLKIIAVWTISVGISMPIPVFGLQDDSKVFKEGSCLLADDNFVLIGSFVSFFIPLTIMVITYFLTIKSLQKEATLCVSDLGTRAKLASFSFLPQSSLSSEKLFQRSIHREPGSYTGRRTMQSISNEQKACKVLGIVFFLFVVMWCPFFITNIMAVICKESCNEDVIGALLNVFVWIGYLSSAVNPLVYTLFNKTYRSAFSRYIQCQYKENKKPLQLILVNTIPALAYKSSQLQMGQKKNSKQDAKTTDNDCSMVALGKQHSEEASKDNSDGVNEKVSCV
In short: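 CHO cells stably expressing human HTR2A were plated for 18 h at 37 C, then loaded with calcium dye for 1 h. Compounds were preincubated 5 min at room temperature before DOI (4 nM solution) was added. Kinetic fluorescence was read for 3 min.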

[11] = biological target: 5-hydroxytryptamine receptor 2A (Homo sapiens) (UniProt P28223); assay: 5-hydroxytryptamine receptor 2A (HTR2A) small molecule agonists, cell-based qHTS assay (AID 1963587); note: nearly all actives have a fitted effect of over 30% in size
In short: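 Kinetic calcium-flux fluorescence (2 min, 1 sec intervals) after compound addition in agonist mode. HTR2A-CHO cells were cultured 18 h, then dye-loaded 1 h at 37 C.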

[12] = biological target: Muscarinic acetylcholine receptor M1 (Homo sapiens) (UniProt P11229); assay: Cholinergic receptor muscarinic 1 (CHRM1) small molecule antagonists, cell-based qHTS assay (AID 1963588); note: nearly all actives have a fitted effect of over 40% in size
Muscarinic acetylcholine receptor M1 (Homo sapiens), sequence (P11229 whole entry, looked up): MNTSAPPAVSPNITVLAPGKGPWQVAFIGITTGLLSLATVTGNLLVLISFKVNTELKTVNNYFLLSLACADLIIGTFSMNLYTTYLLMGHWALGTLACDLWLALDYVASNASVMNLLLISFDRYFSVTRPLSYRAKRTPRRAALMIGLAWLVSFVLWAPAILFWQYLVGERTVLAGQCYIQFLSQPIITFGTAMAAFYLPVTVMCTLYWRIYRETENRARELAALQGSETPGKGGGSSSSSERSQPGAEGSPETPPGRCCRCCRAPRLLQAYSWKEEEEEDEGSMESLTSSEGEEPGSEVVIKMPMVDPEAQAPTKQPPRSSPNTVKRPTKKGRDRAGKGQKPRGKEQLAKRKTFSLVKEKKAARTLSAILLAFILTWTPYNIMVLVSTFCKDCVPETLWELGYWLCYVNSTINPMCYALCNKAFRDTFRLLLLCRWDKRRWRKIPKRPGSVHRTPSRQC
In short: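 Compounds were tested at 15 concentrations in three independent runs. Dye-loaded CHRM1-CHO cells were exposed 5 min at room temperature before stimulation by acetylcholine added at 50nM. Intracellular calcium was read kinetically on FDSS for 3 min.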

[13] = biological target: Muscarinic acetylcholine receptor M1 (Homo sapiens) (UniProt P11229); assay: Cholinergic receptor muscarinic 1 (CHRM1) small molecule agonists, cell-based qHTS assay (AID 1963589); note: nearly all actives have a fitted effect of over 35% in size
In short: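 Kinetic fluorescence (1 s intervals) of calcium-sensitive dye in human M1 CHO cells after compound addition; cells pre-incubated 18 h at 37 C/5% CO2 and dye-loaded 1 h.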

[14] = cAMP Responsive Elements (CRE) small molecule agonists, cell-based qHTS assay (AID 1963590)
In short: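 Test agents in DMSO were incubated 3 h at 37 C/5% CO2 with CRE-bla HEK 293T cells seeded 18 h earlier; LiveBLAzer B/G FRET substrate was added and read after 2 h at room temperature.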

[15] = cAMP Responsive Elements (CRE) small molecule antagonists, cell-based qHTS assay (AID 1963591; active = well fitted inhibition curve with a large enough effect in the signal ratio in the repeat runs, not every such curve was filed as active; the % refers to the signal ratio)
In short: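 Reporter line CRE-bla HEK 293T in dialyzed-FBS DMEM; cells preincubated 18 h, treated 3 h with compound plus NKH477 (0.25 uM final); LiveBLAzer FRET, 2 h RT.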

[16] = biological target: Beta-2 adrenergic receptor (Homo sapiens) (UniProt P07550); assay: Adrenergic beta2 receptor (ADRB2) small molecule antagonists, cell-based qHTS assay (AID 1963592); note: series mostly up to about 92 µM; nearly all actives have a fitted effect of over 50% in size
Beta-2 adrenergic receptor (Homo sapiens), sequence (P07550 whole entry, looked up): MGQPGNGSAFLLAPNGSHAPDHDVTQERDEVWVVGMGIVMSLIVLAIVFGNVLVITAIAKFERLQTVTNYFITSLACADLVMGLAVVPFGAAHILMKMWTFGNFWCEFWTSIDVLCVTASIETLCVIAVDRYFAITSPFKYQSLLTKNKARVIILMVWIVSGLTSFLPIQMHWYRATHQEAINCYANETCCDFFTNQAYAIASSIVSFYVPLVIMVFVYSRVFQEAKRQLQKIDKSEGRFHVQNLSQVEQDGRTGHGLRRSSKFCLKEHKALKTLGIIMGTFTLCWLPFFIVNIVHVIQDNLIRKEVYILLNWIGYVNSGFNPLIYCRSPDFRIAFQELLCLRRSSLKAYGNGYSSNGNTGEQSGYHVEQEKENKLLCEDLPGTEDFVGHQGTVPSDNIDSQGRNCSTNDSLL
In short: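 Assay format: CHO-ADRB2 cells, 18-20hr seeding at 37C/5% CO2, then compound plus 1nM isoproterenol agonist mix for 0.5hr RT. Homogeneous time-resolved fluorescence cAMP detection after 1hr, expressed as 665/615 nm ratio.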

[17] = biological target: D(2) dopamine receptor (Homo sapiens) (UniProt P14416); assay: Dopamine D2 receptor (DRD2) small molecule agonists, cell-based qHTS assay (AID 1963594); note: nearly all actives have a fitted effect of over 35% in size
D(2) dopamine receptor (Homo sapiens), sequence (P14416 whole entry, looked up): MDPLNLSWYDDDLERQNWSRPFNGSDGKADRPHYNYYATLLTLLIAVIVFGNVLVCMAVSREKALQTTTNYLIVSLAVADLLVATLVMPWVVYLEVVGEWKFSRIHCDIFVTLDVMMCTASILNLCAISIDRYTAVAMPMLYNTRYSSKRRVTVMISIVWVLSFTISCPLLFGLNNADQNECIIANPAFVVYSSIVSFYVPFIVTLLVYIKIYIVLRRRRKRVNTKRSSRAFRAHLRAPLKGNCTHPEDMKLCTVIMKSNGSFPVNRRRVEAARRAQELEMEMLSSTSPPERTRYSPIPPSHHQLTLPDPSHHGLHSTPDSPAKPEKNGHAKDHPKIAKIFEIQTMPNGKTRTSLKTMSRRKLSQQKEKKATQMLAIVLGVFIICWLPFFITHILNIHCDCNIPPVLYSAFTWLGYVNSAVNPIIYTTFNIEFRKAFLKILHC
In short: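 cAMP accumulation in DRD2-HEK293 cells measured by HTRF after 1 h detection; compounds added 10 min before NKH477 (200nM […]) forskolin-analogue stimulation, 30 min at room temperature, with Ro20-1724 present at 0.1 mM final.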

[18] = biological target: D(2) dopamine receptor (Homo sapiens) (UniProt P14416); assay: Dopamine D2 receptor (DRD2) small molecule antagonists, cell-based qHTS assay (AID 1963595; active = well fitted inhibition curve with a large enough effect in the signal ratio in the repeat runs, with a control signal flat; the % refers to the signal ratio)
In short: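 DRD2-HEK293; 0.1 mM Ro20-1724; cpd 10 min RT; NKH477 200 nM + quinpirole 12 nM, 30 min RT; HTRF cAMP (cAMP-d2/anti-cAMP cryptate), 665/620 nm ratio after 1 h.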

[19] = p53 small molecule agonists, cell-based qHTS assay (AID 1963582; active = well fitted activation curve with a large enough effect in the signal ratio in the repeat runs, not every such curve was filed as active; the % refers to the signal ratio)
In short: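 Measured: fluorescence from cleaved LiveBLAzer substrate. System: p53RE-bla cells, 16 h compound treatment at 37 C, 2 h substrate step at room temperature.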

[20] = biological target: Beta-2 adrenergic receptor (Homo sapiens) (UniProt P07550); assay: Adrenergic beta2 receptor (ADRB2) small molecule agonists, cell-based qHTS assay (AID 1963593);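 note: CHO cells stably overexpressing human ADRB2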
In short: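 CHO cells stably over-expressing ADRB2 were plated overnight at 37C, then dosed with compounds plus a stimulation mix containing 100uM IBMX and 25uM Ro-20-1724 for 0.5hr at room temperature. cAMP was measured by HTRF competition, 1hr.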

Measured: Potency

C[Si](C)O[Si](C)(C)O[Si](C)(C)O[Si](C)C
not listed: [19] | [20]
inactive: all other assays above

CCCC(=O)CC
not listed: [12] | [15] | [20]
inactive: all other assays above

O=C(C(=O)c1ccccc1)c1ccccc1
not listed: [8]
inactive: all other assays above

O=c1c(-c2ccc(O)cc2)coc2cc(O)ccc12
active: [8] 10.1 µM | [10] 33.4 µM
not listed: [9] | [14] | [20]
inactive: all other assays above

CC1=CC[C@H](CC=O)C1(C)C
not listed: [18]
inactive: all other assays above

CC(CC=O)CC(C)(C)C (stereo not given)
inactive: all assays above
